The source of these data is PubChem BioAssay (NCI).

About 83,000 compounds went through this panel and 20% of them were active in at least one assay; those are over-represented in the sample as a whole.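 Note: values are percent growth. 100 is the growth of untreated cells, values between 100 and 0 indicate rising inhibition; between -100 and 0 indicates cell death.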 Values without a mark were called inactive. The source made the active and inactive calls. How the source made its calls: active means growth percent below 10; inactive means the rest.

What all share (assay): NCI-60 one-dose screen, 48 h (100 = growth as untreated, 0 = no growth, -100 = all killed)
One experiment has as its system SK-MEL-2 melanoma. The conditions noted are these: 10 µM unless noted.
In the next experiment the test system is SN12C renal. The settings on record: 10 µM unless noted.
The test system of another experiment is UO-31 renal. The settings on record: 10 µM unless noted.
A further experiment relates to TK-10 renal. The settings on record: 10 µM unless noted.
Another experiment has as its system ACHN renal. The conditions noted are these: 10 µM unless noted.
The subject of a further experiment is CAKI-1 renal. The settings on record: 10 µM unless noted.
The next experiment relates to A498 renal. The settings on record: 10 µM.
For another experiment, the system named is HL-60(TB) leukemia. The conditions noted are these: 10 µM unless noted.
For the next experiment, the system named is CCRF-CEM leukemia. The conditions noted are these: 10 µM unless noted.

With `CCC1CN1CCCCN1CC1CC` (stereo unspecified), the growth is 118% with SK-MEL-2 melanoma; 95.2% in the experiment with SN12C renal; 92.6% with UO-31 renal; 104% with TK-10 renal; 100% with ACHN renal; 99.6% with CAKI-1 renal. Besides, the figures for the growth in the experiment on A498 renal and with HL-60(TB) leukemia were 115% and 123%, respectively.
With `O=C1CCC2(O)[C@@H]3Cc4ccc(O)c5c4[C@]2(CCN3Cc2ccoc2)C1O5` (stereo partly specified), the growth is 106% with SK-MEL-2 melanoma; 97.9% in the experiment on SN12C renal; 78.8% with UO-31 renal; 102% with TK-10 renal; 98% in the experiment with ACHN renal; 99.3% with CAKI-1 renal. Moreover, the growth in the experiment with A498 renal was 108%; with HL-60(TB) leukemia it was 95%; in the experiment on CCRF-CEM leukemia, 98.5%.
In the case of `CN1CC(=O)N(O)C1(C)c1cccnc1` (stereo unspecified), the growth in the experiment with SK-MEL-2 melanoma is 94.6%; in the experiment with SN12C renal it was 101%; in the experiment with UO-31 renal, 87.5%; with TK-10 renal, 97.7%; with ACHN renal, 102%; with CAKI-1 renal, 95.2%. The growth in the experiment on A498 renal was 97.2%; with HL-60(TB) leukemia, 92.2%; in the experiment on CCRF-CEM leukemia it was 106%.
As to `NC1CC2CCCCC2CC1(O)c1ccccc1` (stereo unspecified), the growth in the experiment with SK-MEL-2 melanoma was 100%; with SN12C renal, 101%; with UO-31 renal, 83.9%; in the experiment with TK-10 renal it was 96.6%; in the experiment on ACHN renal, 104%; with CAKI-1 renal, 107%. Further, the growth was 89.8% with A498 renal, 91.1% in the experiment on HL-60(TB) leukemia and 96% with CCRF-CEM leukemia.
Consider `CC12CC(=O)C3(SC#N)C(CCC4=CC(=O)CCC43C)C1CCC2=O` (stereo unspecified), for which the growth was 125% in the experiment with SK-MEL-2 melanoma; 85% in the experiment with SN12C renal; 39% with UO-31 renal; 81.4% in the experiment with TK-10 renal; 49.2% with ACHN renal; 93.5% in the experiment with CAKI-1 renal. Besides, the growth in the experiment with A498 renal is 95.3%; with HL-60(TB) leukemia, 43.2%.
Regarding `C[C@]12CC[C@@H]3c4ccc(Oc5nc(N6CC6)nc(N6CC6)n5)cc4CC[C@H]3[C@@H]1CCC2=O`, the growth is 56.4% in the experiment with SK-MEL-2 melanoma; 21.5% with SN12C renal; 28.6% in the experiment with UO-31 renal; 59.6% with TK-10 renal; 16.3% in the experiment on ACHN renal; 10.9% in the experiment with CAKI-1 renal. Also, the growth in the experiment on A498 renal is -18.5% (active); in the experiment on HL-60(TB) leukemia it was -35.6% (active); in the experiment with CCRF-CEM leukemia, 3.37% (active).
Regarding `O=C(c1cccc(O)c1O)c1cn(Cc2ccc(F)cc2)c2cccc(O)c12`, the growth is -6.9% (active) in the experiment on SK-MEL-2 melanoma; 34% in the experiment on SN12C renal; -10.3% (active) in the experiment with UO-31 renal; 77% in the experiment with TK-10 renal; 21.5% with ACHN renal; 21.5% in the experiment with CAKI-1 renal. Moreover, the growth in the experiment with A498 renal is 108%; in the experiment on HL-60(TB) leukemia, -32.8% (active); with CCRF-CEM leukemia, 4.35% (active).
For the compound `COc1ccc(/C=C\c2cc(OC)c(OC)c(OC)c2)cc1NS(=O)(=O)c1ccc(Cl)cc1`, the growth is 69.5% with SK-MEL-2 melanoma; 79.8% with SN12C renal; 55.1% in the experiment on UO-31 renal; 80.2% with TK-10 renal; 62.2% with ACHN renal; 42.8% with CAKI-1 renal. The growth with A498 renal was 47%; in the experiment on HL-60(TB) leukemia it was 54.1%; with CCRF-CEM leukemia it was 78%.
As for `CCC1(C)CC(CCNCc2ccccc2O)(c2ccc(C)cc2)CCO1` (stereo unspecified), the growth in the experiment with SK-MEL-2 melanoma was 104%; with SN12C renal, 105%; in the experiment on UO-31 renal, 101%; in the experiment with TK-10 renal, 106%; with ACHN renal, 102%; in the experiment with CAKI-1 renal, 106%. Also, the growth with A498 renal was 103%; with HL-60(TB) leukemia it was 97.3%; with CCRF-CEM leukemia, 103%.
For the compound `COc1cc2c(c(OC)c1OC)-c1ccc([O-])c(=O)cc1[C@@H](NC(C)=O)CC2.COc1cc2c(c(OC)c1OC)-c1ccc([O-])c(=O)cc1[C@@H](NC(C)=O)CC2.[Cu+2]`, the growth with SK-MEL-2 melanoma was -4.65% (active); in the experiment on SN12C renal, 43.5%; in the experiment with UO-31 renal it was 22.2%; with TK-10 renal it was 71.7%; with ACHN renal, 53.6%; in the experiment on CAKI-1 renal it was 34.1%. Further, the results for the growth with A498 renal, in the experiment on HL-60(TB) leukemia and in the experiment with CCRF-CEM leukemia were 14.9%, -44.9% (active) and 9.3% (active), respectively.
Take `O=[N+]([O-])c1ccc(OP(=O)(CCl)N(CCCl)CCCl)cc1` (stereo unspecified): the growth with SK-MEL-2 melanoma is 81.9%; in the experiment with SN12C renal it was 112%; in the experiment with UO-31 renal, 84.4%; in the experiment on TK-10 renal, 99.6%; in the experiment with ACHN renal it was 101%; in the experiment with CAKI-1 renal, 95.2%. The growth in the experiment with A498 renal was 109%; in the experiment with HL-60(TB) leukemia, 94.4%.
Regarding `CC(=O)/C=C/c1ccc2c(c1)OCO2`, the growth in the experiment on SK-MEL-2 melanoma is 107%; in the experiment with SN12C renal it was 98.1%; in the experiment with UO-31 renal it was 100%; in the experiment on TK-10 renal, 99.7%; with ACHN renal, 97.5%; in the experiment on CAKI-1 renal it was 91.5%. In addition, the growth in the experiment on A498 renal was 118%; in the experiment with HL-60(TB) leukemia it was 104%; in the experiment on CCRF-CEM leukemia it was 94.1%.
For `CCCCCCCCCCCCCCCCCC1OC[C@@H](COC(=O)O[C@@H](C(=O)O[C@H]2C[C@@]3(O)[C@@H](OC(=O)c4ccccc4)[C@@H]4[C@]5(OC(C)=O)CO[C@@H]5C[C@H](O)[C@@]4(C)C(=O)[C@H](OC(C)=O)C(=C2C)C3(C)C)[C@@H](NC(=O)c2ccccc2)c2ccccc2)O1` (stereo partly specified), the growth was 82.9% in the experiment on SK-MEL-2 melanoma; 72% in the experiment on SN12C renal; 93.5% with UO-31 renal; 108% in the experiment with TK-10 renal; 92.4% in the experiment on ACHN renal; 89.3% in the experiment on CAKI-1 renal. For the same compound, the results for the growth with A498 renal, in the experiment with HL-60(TB) leukemia and with CCRF-CEM leukemia were 70.9%, 35.8% and 59.2%, respectively.
For `CCCCCN(CCCCC)CC(O)c1cc(Cl)ccc1OC` (stereo unspecified), the growth in the experiment on SK-MEL-2 melanoma is 32.8%; in the experiment on SN12C renal it was 52.7%; in the experiment with UO-31 renal, 25.2%; with TK-10 renal, 73.1%; in the experiment with CAKI-1 renal, 28.7%; with A498 renal, 37.4%. Moreover, in the experiment on HL-60(TB) leukemia, the growth is 55.4%.
